# Measured values as given in ChEMBL document CHEMBL3988442, “University of Dundee, Small-Polar-MMV Screening Library” (2021).
# For some assays here: Entries with a potency or affinity are not part of this list.
# Key:
# Design in all cases: scale not given: direction of the effect not stated beside the values
# [1] = molecular target: Protein translocase subunit SecA (Escherichia coli (strain K12)) (UniProt P10408); assay: Assay to Identify E. coli SecA ATPase Inhibitors; format: functional; conditions: 30 µM
# [2] = molecular target: T1, Ubiquitin-activating enzyme e1, putative (Leishmania donovani (strain BPK282A1)) (UniProt E9BSI1); assay: Leishmania donovani Ubiquitin Activating Enzyme (LdE1); format: functional; conditions: 30 µM
# T1 sequence (whole entry): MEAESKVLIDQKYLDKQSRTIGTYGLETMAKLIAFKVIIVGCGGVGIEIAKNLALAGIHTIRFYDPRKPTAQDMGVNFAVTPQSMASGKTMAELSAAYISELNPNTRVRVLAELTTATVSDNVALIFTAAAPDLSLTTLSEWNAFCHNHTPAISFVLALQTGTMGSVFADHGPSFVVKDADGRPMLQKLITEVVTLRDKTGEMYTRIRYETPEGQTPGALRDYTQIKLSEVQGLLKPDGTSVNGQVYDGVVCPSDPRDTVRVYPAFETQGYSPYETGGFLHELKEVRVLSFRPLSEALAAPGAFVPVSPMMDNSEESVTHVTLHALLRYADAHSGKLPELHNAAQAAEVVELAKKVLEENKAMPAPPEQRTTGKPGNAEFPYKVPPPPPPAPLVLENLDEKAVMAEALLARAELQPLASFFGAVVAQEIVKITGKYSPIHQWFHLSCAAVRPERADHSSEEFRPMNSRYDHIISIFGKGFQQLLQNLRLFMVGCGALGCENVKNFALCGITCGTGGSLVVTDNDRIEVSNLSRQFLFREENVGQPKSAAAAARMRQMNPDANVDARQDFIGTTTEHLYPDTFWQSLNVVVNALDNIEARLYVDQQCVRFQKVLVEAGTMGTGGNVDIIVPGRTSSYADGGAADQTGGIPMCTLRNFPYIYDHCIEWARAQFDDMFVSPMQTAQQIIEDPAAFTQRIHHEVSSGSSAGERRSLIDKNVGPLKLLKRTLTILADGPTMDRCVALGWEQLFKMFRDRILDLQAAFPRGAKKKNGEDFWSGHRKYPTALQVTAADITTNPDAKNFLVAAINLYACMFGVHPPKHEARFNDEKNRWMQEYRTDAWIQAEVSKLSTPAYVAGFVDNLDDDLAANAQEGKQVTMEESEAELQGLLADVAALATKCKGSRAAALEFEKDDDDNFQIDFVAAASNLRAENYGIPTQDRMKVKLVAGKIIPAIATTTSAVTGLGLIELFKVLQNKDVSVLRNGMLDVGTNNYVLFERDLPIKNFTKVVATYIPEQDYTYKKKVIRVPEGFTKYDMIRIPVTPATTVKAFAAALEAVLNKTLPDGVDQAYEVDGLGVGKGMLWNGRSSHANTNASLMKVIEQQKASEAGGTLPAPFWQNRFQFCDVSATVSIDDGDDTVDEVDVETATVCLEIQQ
# [3] = molecular target: AMP-activated protein kinase, AMPK (Homo sapiens) (UniProt P54646+O43741+P54619+Q9UGJ0+Q9Y478+Q13131+Q9UGI9); assay: AMP-dependent Kinase enzyme assay. An in vitro enzyme assay that detects ADP turnover that is directly proportional to AMPK activity. This uses naive AMPK that is activated during the assay with MK-8722; format: functional; conditions: 30 µM
# [4] = molecular target: Sialic acid-binding Ig-like lectin 9 (Homo sapiens) (UniProt Q9Y336); assay: Hs-Siglec9 ALPHAscreen SOP 20170721; conditions: 10 µM
# Trypanosoma cruzi = assay: Trypanosoma cruzi phosphomannomutase and mannose-1-phosphate guanylyltransferase assay; format: functional; conditions: 10 µM
# [5] = molecular target: T2, Arginase-2, mitochondrial (Homo sapiens) (UniProt P78540); assay: in vitro enzyme assay to detect the production of urea directly proportional to the activity of Arginase II; format: functional; conditions: 33.3 µM; note: in the data most compounds retested in dose-response had high values
# T2 sequence (whole entry): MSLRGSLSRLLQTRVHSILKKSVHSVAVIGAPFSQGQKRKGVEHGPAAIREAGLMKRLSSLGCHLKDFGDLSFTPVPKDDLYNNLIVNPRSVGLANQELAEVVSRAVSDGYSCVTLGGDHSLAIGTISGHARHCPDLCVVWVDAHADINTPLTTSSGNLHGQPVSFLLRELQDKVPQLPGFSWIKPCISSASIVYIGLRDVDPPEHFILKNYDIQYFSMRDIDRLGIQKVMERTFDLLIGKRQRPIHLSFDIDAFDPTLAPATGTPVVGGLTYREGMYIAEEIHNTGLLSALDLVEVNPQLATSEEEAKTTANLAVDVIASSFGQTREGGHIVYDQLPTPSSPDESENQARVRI
# [6] = molecular target: T3, Proteasome subunit beta (Trypanosoma cruzi) (UniProt O96673); assay: Trypanosoma cruzi proteasome chymotrypsin-like activity (TcProtChymo) assay.; note: in the data most compounds retested in dose-response had high values; format: functional; conditions: 9.37 µM
# T3 sequence (whole entry): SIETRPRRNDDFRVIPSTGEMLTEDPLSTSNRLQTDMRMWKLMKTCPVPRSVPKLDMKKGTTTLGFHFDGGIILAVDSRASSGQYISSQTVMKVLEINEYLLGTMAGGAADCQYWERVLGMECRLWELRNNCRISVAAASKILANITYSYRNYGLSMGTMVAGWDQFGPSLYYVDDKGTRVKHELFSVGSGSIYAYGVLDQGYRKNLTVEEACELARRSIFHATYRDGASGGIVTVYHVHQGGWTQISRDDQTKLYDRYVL
# Homo sapiens = organism: Homo sapiens; assay: To identify inhibition of the IFN signalling (Jak-Stat) pathway via expression of an eGFP reporter gene under the control of an IFN-stimulated response element (ISRE) containing MxA promoter.; format: functional; conditions: 30 µM
# [7] = molecular target: T4, Tyrosyl-tRNA synthetase, putative (Trypanosoma cruzi (strain CL Brener)) (UniProt Q4DSP6); assay: Trypanosoma cruzi tyrosyl tRNA synthetase (TcYRS) _High Tyrosine SOP; format: functional; conditions: 30 µM; note: in the data most compounds retested in dose-response had high values
# T4 sequence (whole entry): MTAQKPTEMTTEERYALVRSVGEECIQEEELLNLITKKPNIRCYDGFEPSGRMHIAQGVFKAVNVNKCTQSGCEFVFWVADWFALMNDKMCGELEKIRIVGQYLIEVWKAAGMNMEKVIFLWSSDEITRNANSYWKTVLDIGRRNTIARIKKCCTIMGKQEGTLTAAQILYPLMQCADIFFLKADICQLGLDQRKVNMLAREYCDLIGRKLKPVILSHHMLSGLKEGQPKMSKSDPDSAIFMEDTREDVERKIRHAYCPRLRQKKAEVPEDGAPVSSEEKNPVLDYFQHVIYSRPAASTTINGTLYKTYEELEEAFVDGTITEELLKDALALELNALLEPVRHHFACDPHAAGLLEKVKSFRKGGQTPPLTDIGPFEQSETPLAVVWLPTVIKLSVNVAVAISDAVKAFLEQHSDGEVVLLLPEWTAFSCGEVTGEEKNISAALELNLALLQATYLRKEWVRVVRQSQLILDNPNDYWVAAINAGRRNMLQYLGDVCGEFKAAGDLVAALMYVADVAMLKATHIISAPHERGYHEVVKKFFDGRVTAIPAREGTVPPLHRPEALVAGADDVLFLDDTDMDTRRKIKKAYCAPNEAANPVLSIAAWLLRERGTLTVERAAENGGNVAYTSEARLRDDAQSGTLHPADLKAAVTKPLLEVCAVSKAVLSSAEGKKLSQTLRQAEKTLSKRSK
# [8] = molecular target: T4, Tyrosyl-tRNA synthetase, putative (Trypanosoma cruzi (strain CL Brener)); assay: Trypanosoma cruzi tyrosyl tRNA synthetase (TcYRS) SOP; format: functional; conditions: 30 µM
# [9] = molecular target: Chromo domain-containing protein 1 (Saccharomyces cerevisiae (strain ATCC 204508 / S288c) (Baker's yeast)) (UniProt P32657); assay: ScCHD-1 Enzyme Inhibition Assay; format: functional; conditions: 30 µM; note: in the data most compounds retested in dose-response had high values
# Sequence of Chromo domain-containing protein 1 (Saccharomyces cerevisiae (strain ATCC 204508 / S288c) (Baker's yeast)) (P32657 whole entry, the tested form may be a part): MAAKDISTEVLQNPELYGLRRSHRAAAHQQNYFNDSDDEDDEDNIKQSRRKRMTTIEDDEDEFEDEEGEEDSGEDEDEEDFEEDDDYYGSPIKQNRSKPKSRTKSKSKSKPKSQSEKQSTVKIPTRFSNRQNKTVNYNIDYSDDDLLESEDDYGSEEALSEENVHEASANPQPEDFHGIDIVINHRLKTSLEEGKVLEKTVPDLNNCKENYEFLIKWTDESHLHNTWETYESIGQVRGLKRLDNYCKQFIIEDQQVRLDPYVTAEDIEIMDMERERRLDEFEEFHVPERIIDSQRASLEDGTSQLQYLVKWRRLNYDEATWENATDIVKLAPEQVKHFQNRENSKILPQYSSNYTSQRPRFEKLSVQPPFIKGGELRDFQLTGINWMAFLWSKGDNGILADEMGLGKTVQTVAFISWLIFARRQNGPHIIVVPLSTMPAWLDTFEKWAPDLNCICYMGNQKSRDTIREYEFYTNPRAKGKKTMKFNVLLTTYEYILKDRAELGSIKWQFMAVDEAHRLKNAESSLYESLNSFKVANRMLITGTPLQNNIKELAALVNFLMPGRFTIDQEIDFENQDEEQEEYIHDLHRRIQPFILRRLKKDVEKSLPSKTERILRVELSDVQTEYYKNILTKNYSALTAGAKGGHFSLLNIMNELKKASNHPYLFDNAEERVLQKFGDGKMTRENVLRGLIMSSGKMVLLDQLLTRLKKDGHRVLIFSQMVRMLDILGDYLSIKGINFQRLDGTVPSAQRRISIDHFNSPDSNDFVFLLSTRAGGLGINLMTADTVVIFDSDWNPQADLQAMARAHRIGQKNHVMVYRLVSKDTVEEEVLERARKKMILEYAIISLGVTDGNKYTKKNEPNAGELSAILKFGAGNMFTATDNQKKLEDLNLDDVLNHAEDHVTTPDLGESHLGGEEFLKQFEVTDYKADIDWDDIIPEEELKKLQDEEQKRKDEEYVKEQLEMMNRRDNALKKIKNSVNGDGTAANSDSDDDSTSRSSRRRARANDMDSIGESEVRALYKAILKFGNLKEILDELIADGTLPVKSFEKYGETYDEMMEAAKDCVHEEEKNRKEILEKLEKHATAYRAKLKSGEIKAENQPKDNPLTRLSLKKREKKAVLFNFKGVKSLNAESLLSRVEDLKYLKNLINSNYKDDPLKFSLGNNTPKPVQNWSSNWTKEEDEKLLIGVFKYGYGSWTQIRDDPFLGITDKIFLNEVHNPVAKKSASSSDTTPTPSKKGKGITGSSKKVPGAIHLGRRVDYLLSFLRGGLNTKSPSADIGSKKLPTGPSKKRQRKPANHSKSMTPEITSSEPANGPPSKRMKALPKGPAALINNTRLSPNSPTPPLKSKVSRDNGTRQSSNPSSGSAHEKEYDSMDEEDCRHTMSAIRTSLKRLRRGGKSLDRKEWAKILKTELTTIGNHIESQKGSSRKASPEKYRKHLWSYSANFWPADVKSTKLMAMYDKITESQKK
# Sequence of Sialic acid-binding Ig-like lectin 9 (Homo sapiens) (Q9Y336 whole entry): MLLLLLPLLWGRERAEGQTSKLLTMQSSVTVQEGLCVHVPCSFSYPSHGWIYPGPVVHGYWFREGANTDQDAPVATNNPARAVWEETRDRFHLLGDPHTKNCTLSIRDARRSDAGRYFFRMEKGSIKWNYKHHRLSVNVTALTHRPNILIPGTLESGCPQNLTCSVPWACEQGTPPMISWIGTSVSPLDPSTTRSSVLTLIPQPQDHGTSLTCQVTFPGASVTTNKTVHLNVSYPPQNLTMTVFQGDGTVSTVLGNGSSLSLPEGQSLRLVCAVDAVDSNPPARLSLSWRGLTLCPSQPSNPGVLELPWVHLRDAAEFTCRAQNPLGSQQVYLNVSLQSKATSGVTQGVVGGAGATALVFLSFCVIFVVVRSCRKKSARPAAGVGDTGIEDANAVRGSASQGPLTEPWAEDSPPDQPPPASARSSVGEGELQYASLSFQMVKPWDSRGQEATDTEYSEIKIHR
# Sequence of Protein translocase subunit SecA (Escherichia coli (strain K12)) (P10408 whole entry): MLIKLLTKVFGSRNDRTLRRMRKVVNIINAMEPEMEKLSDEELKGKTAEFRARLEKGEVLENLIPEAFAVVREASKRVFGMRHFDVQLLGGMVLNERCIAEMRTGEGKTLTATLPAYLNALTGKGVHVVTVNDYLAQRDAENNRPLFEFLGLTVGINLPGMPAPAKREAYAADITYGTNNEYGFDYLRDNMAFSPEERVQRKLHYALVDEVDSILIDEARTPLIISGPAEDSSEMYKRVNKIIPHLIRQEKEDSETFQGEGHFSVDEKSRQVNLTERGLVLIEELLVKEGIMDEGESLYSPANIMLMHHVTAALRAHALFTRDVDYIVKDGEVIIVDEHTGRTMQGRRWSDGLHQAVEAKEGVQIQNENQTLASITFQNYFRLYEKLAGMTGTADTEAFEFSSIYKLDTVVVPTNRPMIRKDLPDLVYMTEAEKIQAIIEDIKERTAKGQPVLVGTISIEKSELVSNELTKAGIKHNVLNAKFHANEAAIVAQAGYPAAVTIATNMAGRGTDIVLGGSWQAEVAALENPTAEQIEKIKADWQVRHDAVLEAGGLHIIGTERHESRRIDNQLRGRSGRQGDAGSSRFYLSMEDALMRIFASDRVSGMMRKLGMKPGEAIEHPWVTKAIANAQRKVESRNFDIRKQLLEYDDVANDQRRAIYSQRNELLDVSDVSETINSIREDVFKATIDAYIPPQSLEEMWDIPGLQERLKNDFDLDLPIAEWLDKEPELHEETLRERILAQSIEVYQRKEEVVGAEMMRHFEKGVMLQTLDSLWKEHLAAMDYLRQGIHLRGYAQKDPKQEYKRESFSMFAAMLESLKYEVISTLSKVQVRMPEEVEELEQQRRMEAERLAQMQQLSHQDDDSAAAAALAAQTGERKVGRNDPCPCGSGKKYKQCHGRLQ
SMILES,Percent Effect [1] [%],Percent Effect [2] [%],Percent Effect [3] [%],Percent Effect [4] [%],Percent Effect (Trypanosoma cruzi) [%],Percent Effect [5] [%],Percent Effect [6] [%],Percent Effect (Homo sapiens) [%],Percent Effect [7] [%],Percent Effect [8] [%],Percent Effect [9] [%]
O=C(CCc1nccs1)N1CCC(N2CCNC2=O)CC1,-3.04,13.7,-3.05,-5.29,-3.33,1.82,12.6,12.7,5.38,12.5,-3.97
c1ccc(OCC2CC3(CCN(Cc4ccncc4)CC3)CO2)nc1 (configuration not stated),-3.46,9.33,6.58,5.09,-4.13,-4.4,12.2,-5.36,2.12,7.69,-5.62
CCn1ncc2c1C(COC)CN(Cc1ccsc1)C2 (configuration not stated),-3.96,18.9,-9.13,5.54,1.47,1.24,6.95,5.76,7.53,16.1,-11.9
COc1cc(C)c(CN2CCC3(CC2)C(C(=O)O)CC(=O)N3C)cc1C (configuration not stated),-0.465,16,-9.44,6.22,0.682,6.77,10.3,22.7,3.83,18.5,-3.84
Cc1nn(C)c(C)c1NC(=O)CN1CCCC1c1noc(C2CC2)n1 (configuration not stated),2.36,13.7,-14.8,1.88,-0.196,3.64,20.6,-0.924,6.45,12.5,-7.02
O=C(N1CCCCC1)N1CCN(CC(O)c2ccc(F)cc2)CC1 (configuration not stated),-0.539,13.2,-0.12,5.2,-4.51,4.21,4.84,20.8,8.33,17.1,-5.09
Cc1ccc(S(=O)(=O)NCCNC(=O)c2ccoc2)cc1F,-4.47,13.3,4.57,12.1,5.75,5.21,15.5,16.4,3.83,13.6,86.1
COc1ccc(-c2nnc(SCC(=O)NCC(C)C)[nH]2)c(OC)c1,-5.51,18.4,1.07,-1.8,4.97,4.73,15.8,12.1,3.19,18.2,-1.07
CCCc1n[nH]c(C2CN(CCCS(C)(=O)=O)CCO2)n1 (configuration not stated),-5.31,11.4,0.105,-1.3,1.13,2.37,14.1,1.09,5.21,10.1,-22.8
CCn1cnnc1C1CCN(C(=O)c2ccc(Cl)s2)CC1,-3.49,17.7,1.65,2.56,-0.661,2.66,5.98,-19.1,4.43,11.4,-3.04
COc1ccc(CN(C)Cc2nc3c(cnn3C)c(=O)[nH]2)cc1OC,-1.17,13.9,4.17,3.18,-3.18,2.8,16.5,11.6,7.29,7.59,-3.45
Cn1c(CN2CCOCC2)nnc1C1CCN(C(=O)C2CCCC2)CC1,0.739,13.5,1.53,14.3,3.09,0.476,20.9,2.19,5.82,19.5,-4.58
Cc1n[nH]c(C2CN(C(=O)c3cnc[nH]3)CCO2)n1 (configuration not stated),-2.98,7.79,4.4,7.68,3.62,-1.05,12.8,-9.06,5.71,21.2,-19.1
CC(C)(C)c1nnc(CN2CCCC2c2noc(C3CC3)n2)o1 (configuration not stated),0.285,8.11,0.0576,-0.506,2.32,-0.554,8.08,-8.49,10.9,28.1,-6.45
Cc1nc(Nc2ncccn2)cc(C2CCCN2C2CCOCC2)n1 (configuration not stated),-5.08,6.76,3.91,3.68,0.593,-3.48,-1.72,13.7,9.68,11.7,-3.64
O=C1NCCCCC1Sc1nnc(C2CC2)n1C1CC1 (configuration not stated),1.19,11,-3.07,-9.6,3.72,8.64,18.5,23.5,5.38,15,-13.5
Cn1cc(N2CCCC(NCc3cccc4c3OCCCO4)C2)cn1 (configuration not stated),-4.17,16.2,-10,1.61,0.472,-4.01,0.721,3.65,7.39,23.5,-7.98
Cc1ccc(C(=O)N2CCc3c(CNS(C)(=O)=O)cncc3C2)o1,3.13,2.67,5.83,1.5,-6.37,-55,8.72,4.16,3.12,5,-7.04
COc1c(CNCc2cccc(CS(C)(=O)=O)c2)c(C)nn1C,-1.32,13.5,-7.47,-4.4,-6.13,1.2,4.68,4.32,-0.493,11.1,-6.98
COc1ccccc1OCC(=O)Nc1ncccc1OC(F)F,-3.34,1.39,-0.812,-4.65,-7.48,4.86,13.2,-3.02,1.05,-5.13,-3.95
c1cc(CNCc2ccnc(N3CCOCC3)c2)c2c(c1)OCCO2,-3.35,5.41,-12.3,26.3,8.31,15.1,6.27,15.7,1.07,16.1,-5.85
CCc1cnc(CN(C(C)=O)C2CCN(CCc3cnn(C)c3)C2)o1 (configuration not stated),-2.73,18.4,-1.21,-1.24,-1.21,2.16,9.56,-1.17,7.39,18.5,-6.82
